# Data as given in the supplement of paper PMC3334620.
# Whole data set: some 33,000 sequences, median “E-score (-0.5 to 0.5)” near -0.036, cut for the highest 2% near 0.37. Shown is part of a subset that was picked to be rich in the highest values.
# Target: T1, Yer064c (UniProt P40041)
# T1 sequence: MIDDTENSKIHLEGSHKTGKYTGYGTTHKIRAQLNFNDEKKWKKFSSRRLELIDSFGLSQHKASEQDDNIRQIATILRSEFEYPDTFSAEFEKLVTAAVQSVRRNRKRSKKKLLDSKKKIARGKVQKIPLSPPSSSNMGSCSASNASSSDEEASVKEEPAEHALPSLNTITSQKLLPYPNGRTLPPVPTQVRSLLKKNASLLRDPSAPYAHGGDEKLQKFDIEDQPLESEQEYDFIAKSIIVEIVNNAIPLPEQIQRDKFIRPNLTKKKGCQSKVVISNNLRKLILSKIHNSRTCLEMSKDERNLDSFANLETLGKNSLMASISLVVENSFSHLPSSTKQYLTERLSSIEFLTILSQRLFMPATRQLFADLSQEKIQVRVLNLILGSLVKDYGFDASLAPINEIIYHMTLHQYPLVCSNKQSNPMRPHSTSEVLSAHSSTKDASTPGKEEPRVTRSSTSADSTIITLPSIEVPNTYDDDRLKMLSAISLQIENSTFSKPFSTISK
# Test: PBM E-score (8-mer binding enrichment) (E-score (-0.5 to 0.5)); higher = stronger / more preferred TF binding
# Conditions: protein concentration: 200 nM; construct: GST-full length
# Method in brief: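 PURExpress in vitro transcription/translation supplied GST-tagged yeast transcription factors, either full-length or DNA-binding domain. Applied at about 100-200 nM to universal all-10-mer Agilent arrays double-stranded by primer extension, the bound protein was detected with fluorescent anti-GST. E-scores, modified Wilcoxon-Mann-Whitney statistics, were given by the Universal PBM Analysis Suite to ungapped eight-base words pooled with their reverse complements after masliner normalisation.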
row,Sequence,PBM E-score
1,ACAAAACT,-0.0935
2,ATGGTTAA,0.391
3,ACGATTCG,0.0252
4,AATTAGTC,0.446
5,AATCAGTG,0.239
6,AAATGATC,0.121
7,TAGACTCA,0.413
8,GGAGACTA,0.375
9,ATGGAGTC,0.398
10,GGGAGCCA,-0.00881
11,CGGAGTCC,0.307
12,ACGTTGAG,0.0564
13,ACTCACAT,0.35
14,CATCATAC,0.215
15,CGCGAGCC,0.0358
16,CATCATCA,0.161
17,TGGTCACA,0.103
18,AGTCACCC,0.479
19,GAGATAGA,-0.206
20,AACTCGAA,-0.0714
21,CGAGCCGC,-0.00093

row,Sequence,PBM E-score
1,CGGCTGAA,0.0435
2,GGACTCAC,0.43
3,AGTTAGTA,0.196
4,CATCATTA,0.161
5,AAGCTTAA,0.0226
6,GATAGGCC,-0.339
7,CATCTACG,0.104
8,AACTCTGC,0.0728
9,AAGGAGTG,-0.187
10,CATCACTA,0.0474
11,ATCCTTAG,-0.107
12,AGGTGAGC,-0.00638
13,AGCTGTCG,-0.196
14,GGACTCGA,0.118
15,CGAATCAA,0.272
16,GTTGGTGA,0.115
17,AAAACTAA,0.134
18,AGCTGACT,0.458
19,TGACTAAA,0.484
20,AATTCGGT,0.107
21,CGTCAATA,-0.192

row,Sequence,PBM E-score
1,CCATTGAC,0.0546
2,GACTAACA,0.449
3,TCGCTCCA,-0.0823
4,ACCAGCGG,-0.133
5,ACTAGTCA,0.456
6,CAGTCGCC,0.254
7,AACTCCTA,-0.137
8,ACCCCAAT,-0.114
9,CAAGCCGG,-0.108
10,GATCACTA,0.135
11,CACGAGTC,0.39
12,TGGTCAAA,-0.0461
13,GAAGACTA,0.444
14,AATCTTAT,0.207
15,GAGTTGCC,-0.149
16,GTCGCTCA,0.171
17,CTAATCAA,0.264
18,ACCGGCGG,-0.156
19,CGTGCACG,0.0709
20,TAAGTCAA,0.344
21,CTGGAGTC,0.39

row,Sequence,PBM E-score
1,ACGCATGA,0.146
2,AATCAGGT,0.378
3,ATATCATA,0.00064
4,GATTCAAA,0.371
5,CGGTTTAG,-0.1
6,GTAACTTA,0.166
7,CCGACAGC,-0.394
8,ATTTGAGG,-0.0184
9,ACACTCGC,0.111
10,AGGGTACT,-0.144
11,CAACTCCG,-0.12
12,CGAGAGTA,0.0908
13,TGAGTCAA,0.489
14,TGTTGAAA,0.0239
15,CCCATCTA,-0.0727
16,TCTCATCA,0.115
17,GATGAATA,0.176
18,AGATCTTA,0.137
19,ACGAAGGG,-0.192
